Structures are written as SMILES. Several values for one entry are separate records, joined by “and”; a condition that tells them apart may be missing. Identical values can stand only once. Inconclusive results are not listed. A number with no mark means an inactive call. Activity calls are given as the source filed them. Calls follow the shape of the dose curve; as a rule, active = well fitted inhibition curve with a large enough effect; inconclusive = small, poorly fitted or top-dose-only effect; inactive = flat fitted curve, though single readings scatter.
% is scaled to controls: 0 for no effect and ±100 for the full control effect; potency is read from the fitted curve at half-maximal effect.

A short description of the test: Primary qHTS for inhibitors of nuclear receptor binding SET domain protein 2 (NSD2) in an isogenic RCH-ACV NSD2 p.E1099K mutant (9B) (AID 1645876). Also: nearly all actives have a fitted effect of over 70% in size. Particulars: RCH-ACV (leukaemia line) NSD2 E1099K (9B) viability, CellTiter-Glo, 72 h; series mostly up to 44.9 µM; activity change, negative = viability loss: at the top concentration.
`O=C(Nc1cn[nH]c1-c1nc2ccc(CN3CCOCC3)cc2[nH]1)NC1CC1`: the Potency is 325 nM (active) and 366 nM (active) and 166 nM (active).

Turning to `Cc1c(NC(=O)OC[C@@H]2COCCN2)cn2ncnc(Nc3ccc4c(cnn4Cc4cccc(F)c4)c3)c12`, the Potency was 16.6 µM (active).

Take `CC(=O)Nc1nc(C)c(-c2ccc(Cl)c(S(=O)(=O)NCCO)c2)s1`: the Potency is 1.32 µM (active).

As to `O=C(O)Cn1nnc(-c2cc(N3CCC(Oc4cc(F)ccc4Br)CC3)no2)n1`, the “activity change, negative = viability loss” value was -21.2%.

For `Cc1cn2cc(C(=O)N(C)CCO)cc(N[C@@H]3CCOc4cccc(C)c43)c2n1`, the “activity change, negative = viability loss” value was 3.09%.

`Cc1cc(Nc2cc(N3CCN(C)CC3)nc(Sc3ccc(NC(=O)C4CC4)cc3)n2)n[nH]1`: the Potency is 0.296 µM (active).

Regarding `Cc1nc(N)ncc1-c1nc(N2CCOCC2)c2sc(C(C)(C)O)cc2n1`, the Potency was 81.7 nM (active) and 590 nM (active).

On to `CCn1cc(-c2ccnc3[nH]c(-c4cccc(CN(C)C)c4)cc23)c(-c2ccc(NC(=O)N(C)C)cc2)n1`, for which the Potency is 112 nM (active) and 1.86 µM (active).

`CN1CCN(c2cc(C(=O)Nc3ccc4c(c3)-c3c(c(C(N)=O)nn3-c3ccc(F)cc3)CC4)c(Cl)cn2)CC1`: the Potency is 7.42 µM (active).

Regarding `CNC(=O)c1ccccc1Nc1nc(Nc2ccc(N3CCOCC3)cc2OC)ncc1Cl`, the Potency is 2.05 µM (active) and 2.35 µM (active).

With `Cc1cc(N2CCOCC2)cc2[nH]c(-c3c(NC[C@@H](O)c4cccc(Cl)c4)cc[nH]c3=O)nc12`, the Potency is 1.66 µM (active).

With `COC(=O)c1ccc2c(C(=Nc3ccc(N(C)C(=O)CN4CCN(C)CC4)cc3)c3ccccc3)c(O)[nH]c2c1`, the Potency is 1.83 µM (active) and 2.63 µM (active).

For the origin of these results see PubChem BioAssay (NCATS).
